Results filed as inconclusive are left out. Values without a mark were called inactive. Active and inactive are the calls of the source. The call rests on the fitted dose curve; in most records, active means well fitted cell-killing curve with a large enough effect; inconclusive means small, poorly fitted or top-dose-only effect, or effect the other way; inactive means flat fitted curve, though single readings scatter. Where a SMILES comes first, the peptide text is derived from it. [ ]: non-standard residue; d: D form. ξ: configuration not given here. ξLac(3-iPr) = CC(C)CC(O)C(=O)O; NMeV = CN[CH](C(=O)O)C(C)C; βAla = NCCC(=O)O

Holding throughout (test): Primary qHTS to identify gynecologic anti-cancer compounds using libraries of approved drugs and bioactive compounds (AID 1345084); further: nearly all actives have a fitted effect of over 55% in size
One experiment relates to C33A. To be noted: Gynecologic cancer cell panel viability, ATPlite luminescence, 48 h; series mostly up to 57.5 µM. Summed up: (§1)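 Five-concentration response, 48 h; readout is ATP-driven luciferase luminescence.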
In general terms: In ATP-based viability assays light output follows the ATP content of the culture.

For a further experiment, the system named is CAOV3. To be noted: Gynecologic cancer cell panel viability, ATPlite luminescence, 48 h; series mostly up to 57.5 µM. In outline:
as §1

For the next experiment, the system named is CASKI. To be noted: Gynecologic cancer cell panel viability, ATPlite luminescence, 48 h; series mostly up to 57.5 µM. Summed up:
as §1

A further experiment deals with Es-2. To be noted: Gynecologic cancer cell panel viability, ATPlite luminescence, 48 h; series mostly up to 57.5 µM. Summed up: as §1
Another experiment relates to HeLa. To be noted: Gynecologic cancer cell panel viability, ATPlite luminescence, 48 h; series mostly up to 57.5 µM. Summed up:
as §1

Another experiment deals with Hek293T. The settings on record: Gynecologic cancer cell panel viability, ATPlite luminescence, 48 h, control line for the selectivity index; series mostly up to 57.5 µM. In outline: as §1
Another experiment relates to JEG-3. The settings on record: Gynecologic cancer cell panel viability, ATPlite luminescence, 48 h; series mostly up to 57.5 µM. In outline: as §1
The test system of the next experiment is OV90. The settings on record: Gynecologic cancer cell panel viability, ATPlite luminescence, 48 h; series mostly up to 57.5 µM. Summed up:
as §1

A further experiment deals with PA-1. The settings on record: Gynecologic cancer cell panel viability, ATPlite luminescence, 48 h; series mostly up to 57.5 µM. Summed up:
as §1

The test system of another experiment is SKOV3. The settings on record: Gynecologic cancer cell panel viability, ATPlite luminescence, 48 h; series mostly up to 57.5 µM. Summed up: as §1
Another experiment concerns Tov-21-G. The settings on record: Gynecologic cancer cell panel viability, ATPlite luminescence, 48 h; series mostly up to 57.5 µM. In outline:
as §1

The subject of another experiment is Tov112D. The settings on record: Gynecologic cancer cell panel viability, ATPlite luminescence, 48 h; series mostly up to 57.5 µM. In outline:
as §1
On the % scale 0 is the no-effect control and ±100 the full control effect; potency means the concentration at half of the fitted maximal effect.

As for `CC(C)CC1OC(=O)C2CCCN2C(=O)CCNC(=O)C(Cc2ccccc2)NC(=O)C(C(C)C)N(C)C(=O)C(C(C)C)N(C)C1=O` (stereo not drawn) (cyclo([ξLac(3-iPr)][NMeV][NMeV]F[βAla]P); configuration not given here), the Potency entry in the experiment with C33A, in the experiment with CAOV3, in the experiment with CASKI, in the experiment on Es-2, in the experiment with HeLa and in the experiment on Hek293T was “inactive” each time. Also, the Potency result in the experiment on JEG-3, in the experiment with OV90, in the experiment with PA-1, in the experiment on SKOV3, in the experiment with Tov-21-G and with Tov112D was “inactive” throughout.

`COC1CC(OC2CCC3(C)C(=CCC4C3C(OC(C)=O)C(OC(=O)/C=C/c3ccccc3)C3(C)C(C(C)O)CCC43O)C2)OC(C)C1OC1CC(OC)C(OC2OC(C)C(OC3OC(CO)C(O)C(O)C3O)C(OC)C2O)C(C)O1` (stereo not drawn): the activity change, negative = cytotoxicity was -4.62% [at 6.55 µM] with C33A; 1.34% [at 6.55 µM] in the experiment with CAOV3; -3.47% [at 6.55 µM] with CASKI; 4.75% [at 6.55 µM] with Es-2; -0.474% [at 6.55 µM] in the experiment on HeLa; -0.285% [at 6.55 µM] in the experiment with Hek293T. Moreover, the activity change, negative = cytotoxicity in the experiment with JEG-3 is -8.61% [at 6.55 µM]; with OV90, -2.22% [at 6.55 µM]; with PA-1 it was -0.704% [at 6.55 µM]; in the experiment on SKOV3 it was -8.31% [at 6.55 µM]; with Tov-21-G, 9.97% [at 6.55 µM]; in the experiment with Tov112D, 2.28% [at 6.55 µM].

`CC(C)CN(C[C@@H](O)[C@H](Cc1ccccc1)NC(=O)O[C@@H]1CO[C@H]2OCC[C@H]21)S(=O)(=O)c1ccc(N)cc1`: the Potency entry with C33A, in the experiment with CAOV3, in the experiment on CASKI, with Es-2, with HeLa and in the experiment on Hek293T was “inactive” each time. Also, the Potency result in the experiment with JEG-3, with OV90, in the experiment with PA-1, with SKOV3, in the experiment on Tov-21-G and in the experiment on Tov112D was “inactive” throughout.

Turning to `CC(c1ncncc1F)C(O)(Cn1cncn1)c1ccc(F)cc1F` (stereo not drawn), the Potency result with C33A, in the experiment on CAOV3, with CASKI, in the experiment on Es-2, with HeLa and in the experiment with Hek293T was “inactive” throughout. For the same compound, the Potency result in the experiment on JEG-3, in the experiment with OV90, with PA-1, with SKOV3, with Tov-21-G and with Tov112D was “inactive” throughout.

Regarding `CC(C)CC1NC(=O)C2CC3(O)c4ccccc4NC3N2C1=O` (stereo not drawn), the Potency entry in the experiment with C33A, with CAOV3, with CASKI, with Es-2, with HeLa and in the experiment on Hek293T was “inactive” in each case. The Potency result in the experiment on JEG-3, in the experiment with OV90, in the experiment with PA-1, in the experiment on SKOV3, in the experiment on Tov-21-G and with Tov112D was “inactive” throughout.

For `CCC(C)C(=O)O[C@H]1CCC=C2C=C[C@H](C)[C@H](CC[C@@H](O)C[C@@H](O)CC(=O)O)[C@H]21` (stereo partly drawn), the Potency entry with C33A, with CAOV3, with CASKI, with Es-2, with HeLa and in the experiment with Hek293T was “inactive” throughout. For the same compound, the Potency result in the experiment with JEG-3, with OV90, with PA-1, in the experiment on SKOV3, in the experiment on Tov-21-G and with Tov112D was “inactive” in each case.

In the case of `C=CC[C@]12C[C@@H](OC)C(=O)C(OC)=C1O[C@@H](c1cc(OC)c3c(c1)OCO3)[C@@H]2C`, the Potency result in the experiment with C33A, with CAOV3, with CASKI, with Es-2, in the experiment on HeLa and in the experiment with Hek293T was “inactive” each time. Besides, the Potency entry in the experiment with JEG-3, with OV90, in the experiment with PA-1, in the experiment with SKOV3, in the experiment with Tov-21-G and in the experiment on Tov112D was “inactive” each time.

With `CC1=C2C(O)C(=O)OC(c3ccoc3)C2(C)CCC1O` (stereo not drawn), the Potency result with C33A, with CAOV3, in the experiment on CASKI, in the experiment on Es-2, in the experiment with HeLa and in the experiment on Hek293T was “inactive” throughout. The Potency entry in the experiment with JEG-3, in the experiment with OV90, with PA-1, with SKOV3, with Tov-21-G and in the experiment with Tov112D was “inactive” in each case.

Regarding `CCCN1CCN(c2ccc(C(=O)NC3(C(=O)NCC#N)CCCCC3)cc2)CC1`, the Potency result in the experiment with C33A, in the experiment on CAOV3, in the experiment with CASKI, in the experiment with Es-2, in the experiment on HeLa and in the experiment with Hek293T was “inactive” each time. Moreover, the Potency result with JEG-3, in the experiment with OV90, in the experiment with PA-1, in the experiment on SKOV3, in the experiment with Tov-21-G and with Tov112D was “inactive” throughout.

`C/C(=C\CCC(C)CCO)C(=O)O[C@@H]1[C@@H](O)[C@H](OC2OC=C(C(=O)O)C3CCC(C)(O)C23)O[C@H](CO)[C@H]1O` (stereo partly drawn): the Potency entry in the experiment on C33A, with CAOV3, in the experiment on CASKI, in the experiment on Es-2, in the experiment with HeLa and with Hek293T was “inactive” in each case. Moreover, the Potency entry with JEG-3, in the experiment with OV90, with PA-1, in the experiment on SKOV3, in the experiment on Tov-21-G and with Tov112D was “inactive” throughout.

In the case of `Cc1cc(=O)oc2c(C=O)c(O)ccc12`, the Potency entry with C33A, with CAOV3, in the experiment with CASKI, in the experiment with Es-2, in the experiment on HeLa and with Hek293T was “inactive” each time. Besides, the Potency entry in the experiment on JEG-3, in the experiment with OV90, in the experiment with PA-1, in the experiment with SKOV3, in the experiment with Tov-21-G and in the experiment on Tov112D was “inactive” throughout.

For `Cc1oc2ccccc2c1CNC(=O)NCc1cccs1`, the Potency result with C33A, with CAOV3, with CASKI, in the experiment with Es-2, with HeLa and in the experiment with Hek293T was “inactive” in each case. The Potency entry in the experiment with JEG-3, in the experiment on OV90, in the experiment with PA-1, in the experiment on SKOV3, with Tov-21-G and in the experiment with Tov112D was “inactive” in each case.

For `Nc1nc2c(c(=O)[nH]1)C[C@@H](CCc1ccc(C(=O)N[C@@H](CCC(=O)O)C(=O)O)cc1)CN2`, the Potency in the experiment with C33A is 631 nM (active); in the experiment on CASKI, 282 nM (active); with Es-2, 282 nM (active); in the experiment on HeLa, 282 nM (active); in the experiment on Hek293T, 316 nM (active); with JEG-3 it was 10000 nM (active). Also, the Potency in the experiment on OV90 was 501 nM (active); with PA-1 it was 282 nM (active); in the experiment with Tov-21-G, 100 nM (active); with Tov112D it was 1260 nM (active). The Potency entry with CAOV3 and with SKOV3 was “inactive” in each case.

Take `CC1COC2(OC3CC4C5CC(O[C@@H]6O[C@H](C)[C@@H](O[C@@H]7O[C@@H](C)[C@H](O)[C@@H](O)[C@H]7O)[C@H](O)[C@H]6O)C6CC(O)CCC6(C)C5CCC4(C)C3C2C)C(O)C1` (stereo partly drawn): the Potency result with C33A, in the experiment with CAOV3, in the experiment on CASKI, in the experiment on Es-2, with HeLa and in the experiment with Hek293T was “inactive” each time. Moreover, the Potency result in the experiment with JEG-3, with OV90, with PA-1, in the experiment on SKOV3, with Tov-21-G and with Tov112D was “inactive” throughout.

As for `CC(=O)O[C@H]1CC[C@@]2(C)C(CC[C@@H](C)[C@]23Cc2c(O)cc4c(c2O3)CN([C@@H](CCC(=O)O)C(=O)O)C4=O)C1(C)C` (stereo partly drawn), the Potency entry in the experiment on C33A, with CAOV3, in the experiment with CASKI, in the experiment on Es-2, with HeLa and in the experiment with Hek293T was “inactive” throughout. Moreover, the Potency entry with JEG-3, in the experiment on OV90, in the experiment with PA-1, with SKOV3, in the experiment with Tov-21-G and in the experiment on Tov112D was “inactive” in each case.

For the compound `COC(=O)CC(C)(O)CC(=O)OCc1ccc(O[C@@H]2O[C@H](CO)[C@@H](O)[C@H](O)[C@H]2O)cc1` (stereo partly drawn), the Potency result in the experiment with C33A, with CAOV3, in the experiment with CASKI, in the experiment with Es-2, in the experiment on HeLa and with Hek293T was “inactive” throughout. Also, the Potency entry in the experiment on JEG-3, in the experiment with OV90, with PA-1, in the experiment on SKOV3, in the experiment on Tov-21-G and with Tov112D was “inactive” throughout.

On to `C[C@@H]1O[C@@H](OC[C@H]2O[C@@H](Oc3cc(O)cc4c3C(=O)C(O)(Cc3ccc(O)cc3)O4)[C@H](O)[C@@H](O)[C@@H]2O)[C@H](O)[C@H](O)[C@H]1O` (stereo partly drawn), for which the Potency entry with C33A, in the experiment with CAOV3, in the experiment on CASKI, in the experiment with Es-2, in the experiment with HeLa and with Hek293T was “inactive” each time. The Potency result in the experiment on JEG-3, with OV90, in the experiment with PA-1, in the experiment on SKOV3, with Tov-21-G and in the experiment with Tov112D was “inactive” in each case.

Consider `CC1=CC(=O)C(=C(C)C)CC2C1CCC2(C)O` (stereo not drawn), for which the Potency result in the experiment on C33A, with CAOV3, in the experiment with CASKI, in the experiment with Es-2, in the experiment with HeLa and in the experiment on Hek293T was “inactive” in each case. Also, the Potency result with JEG-3, with OV90, in the experiment on PA-1, in the experiment on SKOV3, with Tov-21-G and in the experiment on Tov112D was “inactive” each time.

In the case of `C[C@]12C=C[C@@]3(CCC4[C@](C)(CO)CCC[C@@]4(C)C3CC1)C2` (stereo partly drawn), the Potency entry in the experiment on C33A, in the experiment on CAOV3, in the experiment with CASKI, with Es-2, in the experiment on HeLa and with Hek293T was “inactive” in each case. Besides, the Potency entry in the experiment with JEG-3, with OV90, in the experiment with PA-1, with SKOV3, with Tov-21-G and in the experiment on Tov112D was “inactive” in each case.

The values above are taken from PubChem BioAssay (NCATS).
